Data on 109 compounds can be found in PubChem BioAssay AID504333 (National Center for Advancing Translational Sciences (NCATS), 2011).

Among all 360,000 compounds or so, about 16,000 (4.4%) were called active. A call without a number means that no potency is given here. About 9% were inconclusive and are not listed. Calls follow the shape of the dose curve; as a rule, active = well fitted inhibition curve with a large enough effect; inconclusive = small, poorly fitted or top-dose-only effect; inactive = no such curve, though single readings can be large or run the other way. Only a selection was taken, and actives are over-represented in it overall.
Potency is read from the fitted curve at half-maximal effect.

Bromodomain adjacent to zinc finger domain protein 2B (Homo sapiens), sequence (Q9UIF8 whole entry, looked up, the tested form may be a part): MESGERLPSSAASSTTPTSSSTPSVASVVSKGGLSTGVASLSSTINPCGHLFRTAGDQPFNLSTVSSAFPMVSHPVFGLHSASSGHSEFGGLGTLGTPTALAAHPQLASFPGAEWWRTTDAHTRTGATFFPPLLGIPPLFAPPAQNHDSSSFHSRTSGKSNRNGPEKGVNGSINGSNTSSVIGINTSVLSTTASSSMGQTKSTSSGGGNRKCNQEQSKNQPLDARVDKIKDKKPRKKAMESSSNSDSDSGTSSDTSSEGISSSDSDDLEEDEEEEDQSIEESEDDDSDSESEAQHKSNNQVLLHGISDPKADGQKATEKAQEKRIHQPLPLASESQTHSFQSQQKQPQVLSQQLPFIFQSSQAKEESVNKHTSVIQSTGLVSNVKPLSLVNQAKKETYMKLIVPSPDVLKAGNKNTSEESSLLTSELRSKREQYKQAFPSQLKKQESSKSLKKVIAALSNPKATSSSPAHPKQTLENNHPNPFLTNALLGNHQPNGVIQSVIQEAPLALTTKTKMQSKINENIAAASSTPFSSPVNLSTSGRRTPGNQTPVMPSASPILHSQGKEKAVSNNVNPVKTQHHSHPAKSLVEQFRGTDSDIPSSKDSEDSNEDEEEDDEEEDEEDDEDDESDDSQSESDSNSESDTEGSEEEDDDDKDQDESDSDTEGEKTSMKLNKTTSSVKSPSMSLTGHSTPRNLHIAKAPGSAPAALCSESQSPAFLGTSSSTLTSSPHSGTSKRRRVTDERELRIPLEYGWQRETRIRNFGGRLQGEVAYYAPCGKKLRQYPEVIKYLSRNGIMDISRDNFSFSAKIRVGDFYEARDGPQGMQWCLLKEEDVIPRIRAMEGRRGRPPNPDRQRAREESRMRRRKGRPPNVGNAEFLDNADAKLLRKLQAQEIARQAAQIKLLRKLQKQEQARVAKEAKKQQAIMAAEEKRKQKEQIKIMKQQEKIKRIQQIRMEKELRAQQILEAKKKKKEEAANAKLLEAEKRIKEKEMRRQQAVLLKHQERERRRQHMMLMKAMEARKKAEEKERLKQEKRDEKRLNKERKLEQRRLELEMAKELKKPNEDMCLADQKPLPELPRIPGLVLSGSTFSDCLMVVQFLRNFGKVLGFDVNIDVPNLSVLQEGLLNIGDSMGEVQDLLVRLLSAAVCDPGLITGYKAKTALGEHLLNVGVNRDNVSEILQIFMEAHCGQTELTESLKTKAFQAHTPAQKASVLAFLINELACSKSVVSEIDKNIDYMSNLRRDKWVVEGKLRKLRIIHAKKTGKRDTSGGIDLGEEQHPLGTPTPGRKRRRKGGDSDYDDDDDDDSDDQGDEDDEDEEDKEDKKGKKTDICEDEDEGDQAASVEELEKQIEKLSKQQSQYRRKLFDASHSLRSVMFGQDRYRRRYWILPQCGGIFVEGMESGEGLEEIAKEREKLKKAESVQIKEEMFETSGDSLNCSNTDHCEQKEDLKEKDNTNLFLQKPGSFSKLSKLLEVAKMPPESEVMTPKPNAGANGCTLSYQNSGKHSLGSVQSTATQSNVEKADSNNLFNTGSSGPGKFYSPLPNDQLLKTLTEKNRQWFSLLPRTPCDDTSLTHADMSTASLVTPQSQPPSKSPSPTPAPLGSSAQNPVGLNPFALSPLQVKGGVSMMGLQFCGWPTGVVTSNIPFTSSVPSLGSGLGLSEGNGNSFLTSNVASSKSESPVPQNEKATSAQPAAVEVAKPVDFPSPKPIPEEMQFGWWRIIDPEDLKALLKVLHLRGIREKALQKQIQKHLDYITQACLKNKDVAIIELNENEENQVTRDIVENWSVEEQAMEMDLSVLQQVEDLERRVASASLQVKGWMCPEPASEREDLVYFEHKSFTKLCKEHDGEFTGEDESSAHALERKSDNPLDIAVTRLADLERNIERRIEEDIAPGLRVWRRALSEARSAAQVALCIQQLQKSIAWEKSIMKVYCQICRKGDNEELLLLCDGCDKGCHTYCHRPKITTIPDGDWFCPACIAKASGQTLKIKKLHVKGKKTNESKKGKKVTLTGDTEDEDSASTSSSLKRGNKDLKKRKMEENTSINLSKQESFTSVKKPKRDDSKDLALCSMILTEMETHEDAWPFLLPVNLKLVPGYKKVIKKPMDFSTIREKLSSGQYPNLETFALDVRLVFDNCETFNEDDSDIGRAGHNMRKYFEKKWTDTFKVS

This test concerns the target Bromodomain adjacent to zinc finger domain protein 2B (Homo sapiens) (UniProt Q9UIF8). The test can be described thus: qHTS Assay for Inhibitors of BAZ2B. Also: nearly all actives have a fitted effect of over 60% in size. The following applies: AlphaScreen BAZ2B-H3K14Ac peptide displacement; series mostly up to 114 µM. In outline:
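Complex of BAZ2B and biotin-H3K14Ac (50 nM apiece) forms over 30 min at RT, then faces library compounds up to 110 uM for another 30 min; AlphaScreen beads added, 20 min dark incubation, luminescence read.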
In general terms: Quantitative high-throughput screening tests each substance at several concentrations.
Regarding `COC(=O)c1ccc(Cn2c(SCC(=O)N(C)c3ccccc3)nc3ccccc32)cc1`, the Potency result was “inactive”.
For the compound `Brc1ccc2c(c1)NC(c1cccnc1)=NC(c1ccccc1)=N2`, the Potency entry is “inactive”.
With `Cc1cccc(N2CCN(C(=O)CCSCc3ccccc3F)CC2)c1C` the entry was “inactive”.
With `CCOC(=O)c1c(NC(=O)CSc2nccc(=O)[nH]2)sc(C)c1C` the entry was “inactive”; with `CCC(=O)N1CCc2cc(CNS(=O)(=O)c3ccc(Br)s3)ccc21`, “inactive”.
Next, `Cc1cc(C)cc(NC(=S)NCCc2c[nH]c3ccccc23)c1`: 28.2 µM (active); `CCOc1ccc(S(=O)(=O)NCCCn2ccnc2)cc1NC(C)=O`: “inactive”.
Consider `COc1ccc(S(=O)(=O)NCC(c2ccc(N(C)C)cc2)N2CCc3ccccc32)cc1OC` (centres undefined), for which the Potency was 11.2 µM (active).
Next, `CCCCN1C(=O)/C(=C2/C=CC=CN2C)SC1=S`: 44.7 µM (active).
For the compound `COC(=O)c1scc(-c2ccccc2)c1S(=O)(=O)Nc1ccccc1`, the Potency entry was “inactive”.
Next, `CCN1/C(=C/C(=S)Nc2ccccc2)Sc2ccccc21`: 22.4 µM (active).
Turning to `CCN(CC)S(=O)(=O)c1ccc2c(c1)nc(CN(C)C(=O)Nc1ccc(Cl)cc1)n2C`, the Potency result was “inactive”.
With `CCCOc1ccc(-c2cccc(NS(=O)(=O)c3ccccc3)c2)nn1` the entry was “inactive”; with `Cc1cccc(OCC(=O)N(Cc2ccc(C(C)C)cc2)Cc2ccco2)c1C`, “inactive”; with `O=C(Nc1ncc([N+](=O)[O-])s1)C1COc2ccccc2O1` (centres undefined), “inactive”.
With `Cc1cc(C)nc(N/N=C/c2c(CO)cnc(C)c2O)n1` the figure was 79.4 µM (active).
Turning to `Cc1ncc(CO)c(/C=N/NC(=O)c2cccc(S(=O)(=O)N3CCCC3)c2)c1O`, the Potency was 28.2 µM (active).
`O=C(CCc1ccccc1)Nc1nn[nH]n1`: the Potency is 70.8 µM (active).
Next, `COc1ccc(-c2noc(CSc3nnc(-c4ccccc4)n3-c3ccc(F)cc3)n2)c(OC)c1`: “inactive”; `Cc1cc2ccccc2n1CCNC(=O)c1ccc(F)cc1`: “inactive”.
With `COc1cc(/C=N/NC(=O)c2ccoc2C)ccc1OCCN1CCCCC1` the entry was “inactive”.
As to `CCc1cccc(-n2nnc(-c3nsc(NC(=O)c4ccc(C)cc4)n3)c2C)c1`, the Potency entry was “inactive”.
With `CCOC(=O)C(Cc1ccc(N)cc1)N1C(=O)c2ccccc2C1=O` (centres undefined) the entry was “inactive”; with `CCOC(=O)c1cc(-c2ccccc2)n(CCC(=O)Nc2ccccc2CC)c1C`, “inactive”.
In the case of `CCS(=O)(=O)C1=NSC2=NC(=O)/C(=C\c3ccc(OS(=O)(=O)c4ccccc4)cc3)C(=N)N21`, the Potency was 56.2 µM (active).
Next, `Cc1ccc(NC(=O)c2nc[nH]c2C(=O)N[C@@H](CCCCNC(=O)OC(C)(C)C)C(=O)OC(C)(C)C)cc1`: “inactive”; `COc1ccc2c(Sc3ccc(C)cc3)c(C(=O)NC(C)c3ccccc3)[nH]c2c1` (centres undefined): “inactive”.
With `Cc1ccc(C(=O)COC(=O)C(Cc2c[nH]c3ccccc23)NC(=O)c2ccc(Br)cc2)cc1` (centres undefined) the entry was “inactive”; with `C#CCN(N(C)c1ncc(C(F)(F)F)cc1Cl)S(=O)(=O)c1ccc2ccccc2c1`, “inactive”; with `COc1cccc(OCC(O)CN2CCN(CCO)CC2)c1` (centres undefined), “inactive”.
Consider `COc1cc2cc(C(=O)N/N=C/c3cccc(OC)c3OC)[nH]c2cc1OC`, for which the Potency entry was “inactive”.
With `Cc1ccc(CN2CCN(/N=C/c3ccco3)CC2)c(C)c1` the figure was 50.1 µM (active); with `CCCCc1nnc(NC(=O)CSc2nc(C)cc(=O)[nH]2)s1`, “inactive”.
With `C/C(=N\NC(=O)c1ccoc1C)c1ccccc1O`, the Potency was 50.1 µM (active).
With `CN(C)CCCn1c(-c2ccc(Cl)cc2)csc1=Nc1ccccc1` the figure was 12.6 µM (active); with `CCOc1ccc(C(=O)c2cn(Cc3ccc(F)cc3)c3ccc(F)cc3c2=O)cc1`, “inactive”; with `C/C(CC(=O)Nc1ccc(N(C)C)cc1)=N\NC(=O)c1ccccc1F`, “inactive”.
For the compound `Cc1ccc(NC2=C(c3ccc(C(F)(F)F)cc3)C(=O)c3ccccc32)cc1F`, the Potency entry is “inactive”.
With `COc1ccc(Cn2ccc3nc(C)c(C(=O)Nc4ccc(C)c(F)c4)cc3c2=O)cc1` the entry was “inactive”; with `Cc1ccc(CCNC(=O)c2ccc(CS(=O)(=O)Cc3cccc(C)c3)o2)cc1`, “inactive”; with `CC(C)c1ccc(OCC(=O)N(Cc2ccc(N(C)C)cc2)C2CCS(=O)(=O)C2)cc1` (centres undefined), 28.2 µM (active).
Next, `O=C(NCCc1ccc(Cl)cc1)c1ccc2c(c1)N(Cc1ccc(F)cc1)C(=O)CS2`: “inactive”; `CCOc1ccc(Nc2ncnc3scc(-c4ccc(OC)cc4)c23)cc1`: “inactive”; `Cn1nnc2c(N3CCN(c4ccccc4)CC3)ncnc21`: “inactive”.
Next, `Cc1ccc(S(=O)(=O)Oc2ccc(/C=N/NC(=O)c3ccncc3)cc2)cc1`: “inactive”; `O=C(CC1N=C2c3ccccc3N=C(SCc3cccc(Cl)c3)N2C1=O)NCc1ccc2c(c1)OCO2` (centres undefined): “inactive”.
As to `Cc1cc(C)cc(NS(=O)(=O)c2ccc(-c3cc(C)no3)s2)c1`, the Potency entry is “inactive”.
Next, `CCOC(=O)Cc1csc(NC(=O)CSc2nc(C)cc(=O)[nH]2)n1`: 50.1 µM (active); `Cc1cccc(NC(=O)CSc2nnc(CNC(=O)c3cccc(C)c3)n2-c2ccccc2)c1`: “inactive”; `Cc1oc2ccc(O)c(CN3CCCCC3)c2c1C(=O)Nc1cccc(C(F)(F)F)c1`: “inactive”.
Next, `COc1ccc(OCc2n[nH]c(=S)n2N)cc1`: 56.2 µM (active); `Cc1cc(Nc2cccc(C(F)(F)F)c2)nc2ccc(NC(=O)c3ccc(=O)[nH]c3)cc12`: “inactive”; `O=c1[nH]c2cc(Br)ccc2n2cccc12`: “inactive”.
`Cc1cc(C)cc(NC(=O)CN2C(=O)c3ccccc3C2=O)c1`: the Potency result was “inactive”.
With `CCc1ccccc1NC(=O)N1CCN(C(=O)c2nsc3ccccc23)CC1` the entry was “inactive”; with `CC(C)c1cc(CN2CCOCC2)cc(C(C)C)c1O`, “inactive”; with `O=C(Nc1nnc(C2CC2)s1)c1cc(Cl)sc1Cl`, “inactive”.
Consider `O=C(CCC1N=C2c3ccccc3N=C(SCc3ccccc3F)N2C1=O)NCCc1ccccc1` (centres undefined), for which the Potency entry was “inactive”.
Take `O=C1N/C(=C/c2cccs2)C(=O)N1Cc1ccc(F)cc1`: the Potency result is “inactive”.
With `COc1ccccc1-c1nc(C(F)(F)F)c(OC)o1` the entry was “inactive”; with `CCOC(=O)c1cc2c(=O)n3ccccc3nc2n(CCCOC)c1=NC(=O)C(C)(C)Oc1ccc(Cl)cc1`, “inactive”; with `CN(C)S(=O)(=O)c1ccc(C(=O)N(Cc2cccnc2)c2nc3c(F)cc(F)cc3s2)cc1`, “inactive”.
Next, `COc1cc(NC(=O)CCn2nc(C)cc2C)cc(OC)c1OC`: “inactive”; `NC(=O)CSc1nnc(NC(=O)c2ccc(Br)o2)s1`: 56.2 µM (active).
Consider `COc1ccc(-c2cn3c(n2)sc2cc(C(=O)Nc4ccc(F)cc4)ccc23)cc1`, for which the Potency result is “inactive”.
`O=C(CN1C(=O)S/C(=C\c2ccccc2Cl)C1=O)NC1C=CS(=O)(=O)C1` (centres undefined): the Potency entry was “inactive”.
Consider `O=C(CSc1oc(-c2ccco2)nc1S(=O)(=O)c1ccccc1)c1ccc(Cl)cc1`, for which the Potency entry is “inactive”.
For `CC(=O)c1ccc(NC(=O)CCc2nc(-c3ccc(C)cc3)no2)cc1`, the Potency result is “inactive”.
Next, `Cc1nn(CC(=O)N/N=C/c2ccc(F)cc2)c(C)c1[N+](=O)[O-]`: “inactive”; `O=S(=O)(NCc1ccco1)c1cnc(Cl)c(Cl)c1`: “inactive”.
With `COc1ccccc1N1CCN(c2ccc(=O)n(CC(=O)NCc3ccc(OC(C)C)cc3)n2)CC1` the entry was “inactive”; with `COc1ccc(NC(=O)CSc2nc3ncccc3[nH]2)c(OC)c1`, “inactive”; with `OCc1cnc(SCc2ccc(F)cc2)n1Cc1ccc(F)cc1`, “inactive”.
With `Cc1n[nH]c(=O)n1-c1ccc(Oc2ccccc2)cc1` the entry was “inactive”.
With `Cc1ccc2onc(CC(=O)N3CCN(c4ccc(Cl)cc4)CC3)c2c1`, the Potency entry was “inactive”.
Next, `O=c1ccc2c(-c3ccccc3S(=O)(=O)O)c3ccc(O)c(O)c3oc-2c1O`: 1 µM (active); `Fc1ccc(-n2ncc3c(Nc4ccc(Oc5ccccc5)cc4)ncnc32)cc1`: “inactive”; `Cc1ccc(C)c(N2CCN(C(=O)C3CCC(CNS(=O)(=O)c4cccs4)CC3)CC2)c1` (centres undefined): “inactive”.
With `O=C(NCc1ccc2c(c1)CCN2C(=O)c1ccccc1)Nc1cc(F)ccc1F` the entry was “inactive”.
With `CCOC(=O)c1c(/N=C/c2cc(C)ccc2O)sc2c1CCC2` the figure was 50.1 µM (active); with `COc1ccc(Nc2ncc(F)c(N3CCOCC3)n2)cc1`, “inactive”.
As for `Cc1cc(NS(=O)(=O)c2ccc3oc(=O)c4ncn(C)c4c3c2)ccc1Br`, the Potency entry is “inactive”.
Next, `COc1cc(NC(=O)c2cc3ccc4cccnc4c3[nH]2)cc(OC)c1OC`: “inactive”.
Next, `Cc1ccc(-n2c(=O)c3cccnc3n2CC(=O)Nc2ccccc2C(F)(F)F)cc1C`: “inactive”; `COc1cccc(-c2n[nH]c3c2C(c2cccc(O)c2)N(C)C3=O)c1` (centres undefined): “inactive”; `O=C(NCc1ccc2c(c1)CCN2C(=O)c1ccccc1)c1ccccc1`: “inactive”.
As to `Cc1csc(NC(=O)CN2CCCCCC2)n1`, the Potency is 50.1 µM (active).
With `O=C(O)C(c1ccccc1)N1C(=O)/C(=C\c2ccc(-c3cccc(Cl)c3)o2)SC1=S` (centres undefined) the figure was 22.4 µM (active); with `Cc1ccc(NC(=O)c2ccc(CN3CC(=O)N4CCCCC4C3=O)cc2)c(Cl)c1` (centres undefined), “inactive”; with `CCOc1ccc(CNCc2c(C(=O)O)c(C)n(Cc3cccc(OC)c3)c2C)cc1OC`, “inactive”.
On to `O=C(COc1ccccc1[N+](=O)[O-])N/N=C/c1ccc[nH]1`, for which the Potency entry is “inactive”.
As to `O=C1N=C(N2CCCC2)S/C1=C\c1cccc(Br)c1`, the Potency entry was “inactive”.
In the case of `Cc1cc(OCCCCOc2ccc(C#N)cc2)ccc1[N+](=O)[O-]`, the Potency result is “inactive”.
With `COc1ccc(NC(=S)NCCN2CCC(C)CC2)cc1` the entry was “inactive”.
On to `O=S(=O)(c1ccc(Cl)cc1)c1nnn2c1nc(NC1CCCC1)c1sccc12`, for which the Potency result was “inactive”.
In the case of `CCN(CC)CCNc1ncnc2c1cnn2-c1cc(Cl)ccc1C`, the Potency result was “inactive”.
Next, `O=C1CC(c2ccc(F)cc2F)c2cc3c(cc2N1)OCO3` (centres undefined): “inactive”.
With `Cc1cc(C)c(NC(=O)CN2CCCCCC2)c(C)c1` the entry was “inactive”.
With `Cc1ccc(NC(=O)CCCn2c(=O)c3cccn3c3ccccc32)cc1Cl` the figure was 50.1 µM (active).
Consider `COc1ccc(-n2c(SCC(=O)Nc3sc4c(c3C#N)CCCC4)nnc2-c2ccc(O)cc2)cc1`, for which the Potency is 79.4 µM (active).
With `COc1cc(OC)cc(C(=O)NCCc2csc3nc(-c4ccccc4F)nn23)c1` the entry was “inactive”.
On to `CCOC(=O)CNC(=O)N1c2ccccc2Sc2ccccc21`, for which the Potency result is “inactive”.
With `CCOc1ccc(-c2cc3nc(C4CCN(C(=O)OC(C)(C)C)CC4)c(C(=O)Nc4cccc(CC)c4)cn3n2)cc1` the entry was “inactive”; with `CCOc1ccccc1N(C)C(=O)c1cc2c(s1)-c1ccccc1OC2`, “inactive”; with `CN(Cc1ccccc1)c1ccc(-c2nc(-c3ccccc3)no2)cc1[N+](=O)[O-]`, “inactive”.
As for `Cc1ccc(C(=O)N2c3ncnn3C3(CCCCC3)[C@@H]3CCCC[C@@H]32)cc1`, the Potency entry was “inactive”.
Turning to `Cc1ccc(-c2cn3c(n2)sc2cc(C(=O)NCCCc4ccccc4)ccc23)cc1`, the Potency result was “inactive”.
For `CN1CCN(c2oc(-c3ccc(COc4ccc(Cl)cc4)o3)nc2C#N)CC1`, the Potency was 25.1 µM (active).
Consider `O=C(Nc1cccnc1)c1cc2cc(Br)ccc2oc1=O`, for which the Potency was 79.4 µM (active).
